Calpain2 inh: blocks pig calpain II enzyme activity; purified calpain II, fluorogenic peptide substrate, 30 min; inhibition, % at 16 µM; 220,000 tested, 0.37% active; AID 1236;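 active means inhibition above about 50%, limit read from the data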
L major viab: Leishmania major promastigote growth inhibition | 200,000 tested, 9% active | inhibition, % at 10 µM | AID 1063 | Leishmania major promastigotes, resazurin fluorescence viability; in the data active means inhibition above about 50%;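 further: promastigotes grown with compound for 44 hours at 28 °C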
ROMK mod: modulators of human ROMK potassium channel. B-score at 10 µM. Tet-inducible ROMK, thallium flux fluorescence; actives lie on both sides. P48048. 130,000 tested, 2% active;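 active means signal ratio slope over the read window, or its plate-corrected B-score, at least 3 SD from the plate mean, either direction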;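 further: B-score of the F/F0 ratio slope over 7 to 12 s after thallium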
Target sequence (P48048 whole entry, looked up): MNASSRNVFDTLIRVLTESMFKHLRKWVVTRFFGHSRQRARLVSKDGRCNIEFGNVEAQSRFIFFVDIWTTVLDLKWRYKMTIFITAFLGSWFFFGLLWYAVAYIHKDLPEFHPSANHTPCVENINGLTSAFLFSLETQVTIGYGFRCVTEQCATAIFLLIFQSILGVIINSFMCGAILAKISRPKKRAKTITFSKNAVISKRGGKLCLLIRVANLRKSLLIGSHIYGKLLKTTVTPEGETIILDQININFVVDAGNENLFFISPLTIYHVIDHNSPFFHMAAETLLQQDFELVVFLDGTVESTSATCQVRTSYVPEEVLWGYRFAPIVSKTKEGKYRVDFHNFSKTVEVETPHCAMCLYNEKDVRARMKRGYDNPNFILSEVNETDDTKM
KCC2 mod: KCC2 (human) Cl- transport modulation; 190,000 tested, 2.2% active; AID 1456; B-score of Tl+ flux slope (higher = more flux/activation; lower = inhibition) at 10 µM; KCC2 cells, thallium flux FluoZin-2 fluorescence;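 active means thallium flux slope and its plate-corrected score both differing from the plate sample mean at a set confidence after two filtering rounds, in either direction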;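 further: slope of fluorescence scaled to starting intensity during 10 to 20 s after thallium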
WT yeast gro inh: growth inhibition of WT yeast, mitochondrial fusion screen; mitochondrial fusion phenotypic screen, WT strain; inhibition, % at 10 µM; 190,000 tested, 2.1% active; AID 1362; in the data active means inhibition above about 58%; tested in S. cerevisiae
A number is an active result; – = inactive; · = not tested or not shown. A selection: hits, their analogues and other compounds. The true share with any hit is near 12%.

SMILES | Calpain2 inh | L major viab | ROMK mod | KCC2 mod | WT yeast gro inh
Cc1cc(C)cc(SCc2noc(C(=O)NCCCN3CCOCC3)c2C(=O)NCCCN2CCOCC2)c1 | – | · | · | – | ·
CC(C)CCNC(=S)Nc1ccccc1F | – | 52 | – | – | –
CCCCN(N=Nc1nonc1OC)c1nonc1OC | – | – | – | – | –
O=C(NCC1CCCO1)C(c1cccs1)N(Cc1ccccc1Cl)C(=O)c1ccc(-c2ccccc2)[nH]1 (stereo not drawn) | – | 100 | – | – | –
NC(=O)CCC(=O)N1CCCC(C(=O)c2ccc3c4c(cccc24)CC3)C1 (stereo not drawn) | – | – | – | – | –
CCc1nn(C(C)C(=O)Nc2cccc(C)c2C)c(=O)c2cc3occc3n12 (stereo not drawn) | – | – | · | – | –
O=C(O)c1cccc(-c2ccc(/C=N/NC(=O)C3COc4ccccc4O3)o2)c1 (stereo not drawn) | – | – | · | – | –
O=C(Nc1ccc2c(c1)CCC2)c1ccc(F)c(S(=O)(=O)N2CCOCC2)c1 | – | 78 | – | – | –
CSc1ccccc1NC(=O)CN(C)C(C)C(=O)Nc1ccc(C#N)cc1 (stereo not drawn) | – | 56.4 | – | – | –
COc1ccc(NC(=O)c2ccccc2-c2ccccc2)c(C)c1 | – | – | – | – | –
CNc1ccc(Br)cc(C(=O)/C=C/c2ccc(Cl)cc2Cl)c1=O | – | 99 | – | · | –
O=C(Nc1ccccc1N1CCOCC1)C1CCN(S(=O)(=O)c2ccc(Cl)cc2)CC1 | – | · | · | – | ·
CCCCN(C)CCNC(=O)c1ccc(Cn2c(=S)[nH]c3ccc(Br)cc3c2=O)cc1 | – | 90 | – | – | –
Cc1ccc2[nH]c(=O)c(C(c3nnnn3C3CCCC3)N(Cc3cccnc3)Cc3ccco3)cc2c1 (stereo not drawn) | – | 85 | · | – | –
Cc1ccc(C(c2nnnn2C2CCCC2)N2CCN(c3nc4ccccc4s3)CC2)cc1 (stereo not drawn) | · | 95 | – | – | ·
CC(C1CC2CCC1C2)n1c(COc2ccccc2F)nnc1SCC(N)=O (stereo not drawn) | – | – | · | – | –
Cc1cc(NC(=O)CSc2nnc(-c3c[nH]c4ccccc34)n2-c2ccc(Cl)cc2)no1 | – | 88.8 | – | – | –
CN(C)c1cc(=O)n2c(n1)SCCC2 | – | – | · | – | –
CCOc1cc(/C=N/Nc2nc(N3CCCCC3)nc(N3CCCCC3)n2)ccc1OC(=O)c1ccco1 | – | 57.8 | – | – | –
O=[N+]([O-])c1ccc(-c2csc3[n+]2CCS3)cc1 | – | – | – | · | 72
NC(=O)C1CCN(C(c2ccccc2)c2nnnn2C2CCCC2)CC1 (stereo not drawn) | – | – | – | – | –
Cc1ccc(C(=O)O)cc1N1C(=O)c2cccc3cc(Br)cc(c23)C1=O | 65.6 | – | · | – | –
CCOC(=O)c1c(NC(=O)/C=C/C(=O)O)sc(C)c1-c1ccc(C(C)(C)C)cc1 | – | 100 | – | – | –
CC1(C)CC(NC(=O)COc2ccc3ccccc3c2)CC(C)(C)N1 | – | 83 | · | – | –
Cc1nnc(SCC(=O)NCc2ccc3c(c2)OCO3)s1 | – | – | – | – | –
SMILES | Calpain2 inh | L major viab | ROMK mod | KCC2 mod | WT yeast gro inh
CC(C)c1cc(C(=O)Nc2ccc3c(c2)OCO3)no1 | – | – | · | – | –
O=C(NCc1ccco1)/C(=C\c1cccnc1)NC(=O)c1ccccc1F | – | 53 | – | – | –
COc1ccc(-c2cn3cccnc3n2)cc1NC(=O)CC(C)C | – | – | · | – | –
CCCCC(=O)NC(Nc1sc2c(c1C(N)=O)CCCC2)(C(=O)OCC)C(F)(F)F (stereo not drawn) | – | – | – | – | –
O=C(NC(Cc1ccc2c(c1)OCO2)C(=O)NC(Cc1ccccc1)C(=O)O)c1ccccc1 (stereo not drawn) | – | 88 | – | – | –
CN(CC(O)CON=C1c2ccccc2-c2ccccc21)S(=O)(=O)c1ccc(Br)cc1 (stereo not drawn) | – | 100.2 | · | – | –
COC(=O)c1ccc(Nc2cc(C)nc(-c3ccccc3O)n2)cc1 | – | – | – | 6.2 | –
Cc1ccc(CCNC(=O)C2CCC(CNc3c(N4CCC(C)CC4)c(=O)c3=O)CC2)cc1 (stereo not drawn) | – | – | – | – | –
COc1ccc(Cc2c(O)nc(SCC(=O)NC(C)(C)C)[nH]c2=O)cc1 | – | – | – | – | –
COc1ccc(OC)c(NC(=O)C(=S)NC2CCCCC2)c1 | – | – | – | – | 73.6
Cc1cccc(Cc2nnc(CCC(=O)N(C)C3CCOC3)o2)c1 (stereo not drawn) | – | – | – | – | –
CCc1cc2ccc(C)cc2nc1SCC(=O)NNC(=O)c1ccco1 | – | – | – | 3 | –
Cc1ccccc1CN(C)CC(=O)Nc1cccc(S(=O)(=O)N(C)c2ccccc2)c1 | – | 71 | – | – | –
CCc1cc2cc3c(cc2nc1SCC(=O)N1CCN(C(=O)c2ccco2)CC1)OCO3 | – | 84 | – | · | –
CN(c1ccccc1)S(=O)(=O)c1cccc(NC(=O)CSc2nnc(N)s2)c1 | – | 78 | – | – | –
c1csc(C(c2nnnn2C2CCCC2)N2CCCC3(CCCCC3)C2)c1 (stereo not drawn) | – | – | · | – | 70
O=C(NNS(=O)(=O)c1ccccc1)c1ccc(S(=O)(=O)N2CCCCC2)cc1 | – | – | – | – | –
CC(C)CCNC(=S)Nc1ccccn1 | – | 68 | – | – | –
CC(C)Oc1ccc(Cc2cnc(N)nc2N)cc1 | – | 58 | – | – | –
CC1CN(CCC(=O)Nc2ccc3c(c2)CCC3)CC(C)O1 (stereo not drawn) | – | 86 | – | · | –
Nc1nc(SCC(=O)Nc2ccccc2Sc2ccccc2)n[nH]1 | – | – | – | – | –
O=C(Cn1cnc([N+](=O)[O-])n1)N/N=C/c1cccc2ccccc12 | – | 91 | · | – | –
CCNc1nc2cccnc2s1 | – | · | – | – | ·
CCN(CC)S(=O)(=O)c1ccc(OC)c(NC(=O)c2cn(CC)c3nc(C)ccc3c2=O)c1 | – | – | – | – | –
O=C(O)c1ccc(NC(=S)NC2CCCCC2)cc1 | – | – | – | – | –
SMILES | Calpain2 inh | L major viab | ROMK mod | KCC2 mod | WT yeast gro inh
CCOc1ccc(NC(=O)c2cc3cc4ccc(OC)cc4nc3o2)cc1 | – | 100 | – | – | –
CC1(C)CC(=O)C(C=Nc2ccc(C(=O)c3ccccc3)cc2N=CC2=C(O)CC(C)(C)CC2=O)=C(O)C1 | – | – | – | – | –
COc1ccc([N+](=O)[O-])cc1/C=N/NC(=O)CNC(=O)c1cccc(F)c1 | – | 97.9 | · | – | –
CCN(CC)CCOc1c(C)cccc1Cl | – | – | – | – | –
COc1ccc(NS(=O)(=O)c2ccc(OC)c(OC)c2)cc1OC | – | – | · | – | –
Cc1cc(NC(=O)CSc2nc(N)c(NC(=O)c3ccco3)c(=O)[nH]2)no1 | – | · | – | – | ·
O=C(N/N=C/c1cccc(Oc2ccccc2)c1)c1cccc(Br)c1 | – | 95.0 | · | – | –
CS(=O)(=O)c1nc(-c2cccs2)cc(C(F)(F)F)n1 | – | – | -4.25 | · | –
Cc1cc(Nc2cnc3ccccc3n2)n(-c2ccccc2)n1 | – | 67.1 | · | – | –
CC1(C)Cc2c(sc(NC(=O)c3ccc4ncsc4c3)c2C(N)=O)C(C)(C)N1 | – | 78 | – | – | –
CC1CCN(C(=O)CCc2ccc(Oc3cc([N+](=O)[O-])cc([N+](=O)[O-])c3)cc2)CC1 | – | 99 | – | – | 65
Clc1ccc(-c2cc(C3CCNCC3)[nH]n2)cc1 | – | 61.0 | · | – | –
S=C(NCc1ccncc1)Nc1cccc(Cl)c1 | – | – | · | – | –
CN1CCN(Cc2c(O)ccc3c(=O)c(Oc4ccccc4Cl)c(C(F)(F)F)oc23)CC1 | – | 99.2 | · | – | –
COc1ccc(C(=O)CSc2n[nH]c(-c3ccncc3)n2)cc1[N+](=O)[O-] | – | 56.0 | – | – | –
COc1ccc(NC(=S)N=Nc2c(O)[nH]c3ccccc23)cc1 | – | · | · | – | ·
Cc1ccc(/C=N/NC(=O)CN2CCN(Cc3ccccc3)CC2)o1 | – | · | · | – | ·
OC(CNCCc1ccccc1)COc1ccc(OCC(O)CNCCc2ccccc2)cc1 (stereo not drawn) | – | · | · | – | ·
Cc1sc2nc(CSc3ccccc3)nc(N3CCOCC3)c2c1C | – | 82.4 | · | – | –
O=C(C1CCN(S(=O)(=O)N2CCOCC2)CC1)N1CCN(c2ccc(F)cc2)CC1 | – | – | – | – | –
